Consider 17 compounds from PubChem BioAssay.

Test [1] has as its system XIP peptide (Xip251-270) binding. The test is described as follows: small-molecule binders of XIP peptide, primary screen, biochemical, small-molecule microarray, fluorescence 635/667 nm, 0.1 µg/mL protein (AID 1182). Particulars: fluorescent protein binding, 635 nm, higher = more signal, called active from +8 up or from −8 down.
A further test relates to XIP peptide (Xip251-270). Put plainly: small-molecule binders of XIP peptide, primary screen, biochemical, small-molecule microarray, fluorescence 635/667 nm, 0.5 µg/mL protein (AID 1183). The settings on record: small-molecule microarray binding, fluorescence 635 nm; higher = more signal.
The nature of test [2]: Plasmodium falciparum growth inhibition, primary screen, strain 3D7, DAPI fluorescence, 100 nL (AID 1184).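 Note: parasites grown inside human red blood cells in medium with human serum.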 Particulars: P. falciparum 3D7 growth, 3 d, higher = more signal.
In test [3] the target is Homeobox protein Hox-A13 (Mus musculus) (UniProt Q62424). Put plainly: inhibitors of HoxA13-DNA binding, primary screen, biochemical, fluorescence polarization, labeled oligonucleotide (AID 1185). The settings on record: 15 min, higher = more signal, called active from +8 up or from −8 down.
Test [4] is described as follows: inhibitors of hydroxyurea-induced Chk1 phosphorylation, primary screen, imaging, HeLa, phospho-Chk1 antibody, percent positive cells (AID 1186). Particulars: hydroxyurea-induced phospho-Chk1 immunofluorescence imaging, higher = more signal.
Test [5] in a line: inhibitors of hydroxyurea-induced Chk1 phosphorylation, primary screen, imaging, HeLa, phospho-Chk1 nuclear intensity (AID 1187). The settings on record: hydroxyurea-induced phospho-Chk1 immunofluorescence imaging, higher = more signal.

Activity calls are given as the source filed them. Unless noted, the rule behind the calls is not given here.

Chain of Homeobox protein Hox-A13 (Mus musculus) (Q62424 whole entry, looked up): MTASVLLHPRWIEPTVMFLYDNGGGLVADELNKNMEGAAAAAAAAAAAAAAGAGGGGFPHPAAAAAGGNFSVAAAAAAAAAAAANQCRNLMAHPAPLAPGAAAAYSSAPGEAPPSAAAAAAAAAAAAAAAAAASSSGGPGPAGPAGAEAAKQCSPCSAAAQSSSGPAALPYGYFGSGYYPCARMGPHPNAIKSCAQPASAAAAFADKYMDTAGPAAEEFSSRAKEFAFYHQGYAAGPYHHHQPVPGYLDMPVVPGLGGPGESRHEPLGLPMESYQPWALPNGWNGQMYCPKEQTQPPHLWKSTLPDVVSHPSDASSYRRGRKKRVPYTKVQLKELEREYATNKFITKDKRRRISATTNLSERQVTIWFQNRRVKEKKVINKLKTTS

For `CN1C(=O)C2C=CC(C(O)c3cccc4ccccc34)N(N3CCCCC3)C2C1=O` (configuration not stated), the results for the composite z-score (in test [1]; with XIP peptide (Xip251-270)) were 0.356 (inactive) and 0.749, respectively. Moreover, the z-score is 0.83 in test [2], -4.64 (inactive) in test [3], 0.906 (inactive) in test [4] and 0.271 (inactive) in test [5].

Consider `O=C1OCC=C[C@H]2OC34C=CCN(Cn5nnc6ccccc65)C(=O)[C@H]3N(CCCO)C(=O)[C@@H]4[C@@H]12` (some centres not stated), for which the results for the composite z-score (in test [1]; with XIP peptide (Xip251-270)) were 0.206 (inactive) and 0.155, respectively. Also, the z-score in test [2] was -1.88; in test [3] it was -1.9 (inactive); in test [4], -0.242 (inactive); in test [5], -0.228 (inactive).

For `CC(CO)N1C(=O)[C@@H]2[C@H]3C(=O)OCC=C[C@H]3OC23C=CCN(Cc2ccccc2)C(=O)[C@@H]13` (some centres not stated), the composite z-score is -0.542 (inactive) in test [1] and 0.189 with XIP peptide (Xip251-270). In addition, the z-score in test [2] was -0.379; in test [3], -2.5 (inactive); in test [4], -0.539 (inactive); in test [5], -0.113 (inactive).

`CC(=O)NCCCC[C@@H]1NC(=O)[C@H]2C[C@@H](C(=O)NCCCC[N+](C)(C)C)[C@@H](c3cccc(OCCO)c3)N2C1=O`: the composite z-score in test [1] is 2.02 (inactive); with XIP peptide (Xip251-270), 0.823. The z-score in test [2] is -0.207; in test [3], -1.96 (inactive); in test [4] it was 0.0751 (inactive); in test [5] it was 0.341 (inactive).

Consider `CCOC(=O)C[C@H]1[C@H](OC(=O)c2ccccc2-c2ccccc2)[C@@H](NC(=O)C2CCCCC2)c2cc(OCCCO)ccc2N1C(=O)Cc1ccc(OC)cc1`, for which the composite z-score in test [1] was 0.0141 (inactive); with XIP peptide (Xip251-270), 0.333. In addition, the z-score in test [2] is 0.273; in test [3], -3.62 (inactive); in test [4] it was -0.0021 (inactive); in test [5], 0.223 (inactive).

Regarding `COc1ccc(NC(=O)O[C@H]2[C@H](OC(=O)Nc3ccccc3)[C@H](OC(=O)Nc3ccccc3)[C@@H](OC)O[C@@H]2CO)cc1`, the composite z-score in test [1] was 0.635 (inactive); with XIP peptide (Xip251-270), 0.934. For the same compound, the z-score in test [2] is -2.37; in test [3], -6.24 (inactive); in test [4], 0.131 (inactive); in test [5], 0.288 (inactive).

In the case of `CC(C)(C)N1CC=CC23O[C@@H]4C=CCOC(=O)[C@@H]4[C@H]2C(=O)N(CCCCCCO)[C@@H]3C1=O` (some centres not stated), the results for the composite z-score (in test [1]; in the test on XIP peptide (Xip251-270)) were -0.196 (inactive) and 0.448, respectively. The z-score in test [2] is -0.429; in test [3] it was -4.45 (inactive); in test [4], -0.156 (inactive); in test [5], -0.43 (inactive).

Turning to `NCCCCCCNC(=O)[C@@H]1C[C@@H]2C(=O)N[C@@H](CCCCN)C(=O)N2[C@@H]1c1cccc(OCCO)c1`, the figures for the composite z-score (in test [1]; in the test on XIP peptide (Xip251-270)) were 1.7 (inactive) and 0.832, respectively. The z-score in test [2] is 0.139; in test [3] it was -3.22 (inactive); in test [4], -0.545 (inactive); in test [5], -0.269 (inactive).

For the compound `O=C1NC(=O)C2C1C=CC(C(O)c1c(F)cccc1Cl)N2Nc1ccc(Cl)cc1Cl` (configuration not stated), the results for the composite z-score (in test [1]; in the test on XIP peptide (Xip251-270)) were 0.831 (inactive) and 0.709, respectively. For the same compound, the z-score was -0.0027 in test [2], -6.24 (inactive) in test [3], 1.05 (inactive) in test [4] and 0.702 (inactive) in test [5].

For `[N-]=[N+]=Nc1ccccc1[C@@H]1OC(c2ccc(OCCCO)cc2)=N[C@]1(Cc1ccccc1)C(=O)NCC(O)CO` (some centres not stated), the composite z-score in test [1] was 2.53 (inactive); in the test with XIP peptide (Xip251-270), 0.747. Also, the z-score was -2.14 in test [2], -3.18 (inactive) in test [3], -0.358 (inactive) in test [4] and -0.228 (inactive) in test [5].

In the case of `COCCCNC(=O)[C@@]1(Cc2ccccc2CN=[N+]=[N-])N=C(c2ccc(OCCCO)cc2)O[C@H]1c1ccccc1`, the figures for the composite z-score (in test [1]; in the test on XIP peptide (Xip251-270)) were 1.38 (inactive) and 0.789, respectively. Moreover, the z-score in test [2] is -2.37; in test [3] it was -6.47 (inactive); in test [4], -0.371 (inactive); in test [5], -0.349 (inactive).

Take `CC=CC(O)C1C=CC2C(=O)N(c3ccccc3)C(=O)C2N1Nc1ccccc1F` (configuration not stated): the values for the composite z-score (in test [1]; in the test on XIP peptide (Xip251-270)) were 0.147 (inactive) and 0.744, respectively. For the same compound, the z-score is -0.48 in test [2], -3.7 (inactive) in test [3], 0.0921 (inactive) in test [4] and -0.305 (inactive) in test [5].

In the case of `CCCCC(O)C1C=CC2C(=O)N(c3ccccc3)C(=O)C2N1Nc1ccc(C(C)C)cc1` (configuration not stated), the composite z-score is -0.0775 (inactive) in test [1] and 0.706 in the test with XIP peptide (Xip251-270). In addition, the z-score in test [2] is -0.243; in test [3] it was -2.48 (inactive); in test [4] it was -0.638 (inactive); in test [5] it was -1.2 (inactive).

As for `C=CCN1C(=O)[C@@]2(O[C@@H](CCn3cc([C@H](O)c4ccccc4)nn3)[C@H]([Si](C)(C)c3ccc(OC)cc3)[C@H]2C)c2cc(N3CCC3=O)ccc21`, the composite z-score in test [1] is -0.0195 (inactive); in the test on XIP peptide (Xip251-270), -0.114. For the same compound, the z-score in test [2] was -2.1; in test [3], -5.38 (inactive); in test [4], -0.108 (inactive); in test [5] it was 0.582 (inactive).

`COC(=O)c1cn(C[C@@H](Cc2ccccc2)NC(=O)N[C@H](CO)CCc2oc(C(C)=O)c(C(=O)OC)c2C(=O)OC)nn1`: the composite z-score in test [1] is 0.224 (inactive); in the test on XIP peptide (Xip251-270) it was 0.111. The z-score in test [2] is -0.818; in test [3], -4.33 (inactive); in test [4], -0.406 (inactive); in test [5], -0.043 (inactive).

As for `C=CCOC(=O)[C@H]1[C@@H]2C(=O)O[C@@H](c3ccccc3)[C@@H](c3ccccc3)N2[C@@H](c2ccc(OCCOC(=O)[C@H]3C[C@H]4C(=O)N[C@@H](CCCCNC(C)=O)C(=O)N4[C@H]3c3ccc(O)cc3)cc2)[C@]12C(=O)Nc1ccccc12`, the results for the composite z-score (in test [1]; with XIP peptide (Xip251-270)) were 2.69 (inactive) and 0.685, respectively. Further, the z-score in test [2] was -1.72; in test [3], -1.06 (inactive); in test [4] it was 0.203 (inactive); in test [5], 0.261 (inactive).

In the case of `CC(=O)NCCCC[C@@H]1NC(=O)[C@@H]2C[C@H](C(=O)NCCCC[N+](C)(C)C)[C@H](c3ccc(O)cc3)N2C1=O`, the composite z-score in test [1] was 2.41 (inactive); in the test with XIP peptide (Xip251-270) it was 0.842. Besides, the z-score in test [2] is -0.859; in test [3] it was 0.749 (inactive); in test [4], -0.508 (inactive); in test [5] it was -0.589 (inactive).
